Experimental data from PubChem BioAssay.
Active and inactive are the calls of the source.

Columns and labels:
[1] = binders of probe aFSTL3 on microarray, primary screen, stem cell growth factor project, biochemical, small-molecule microarray, fluorescence 635/667 (AID 1064); settings: higher = more signal;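 also: measures binding of the biotinylated anti-FSTL3 antibody to printed compounds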
[2] = binders from COS7 lysate, DM2A8 probe, primary screen, torsin A project, cell lysate, small-molecule microarray, fluorescence 635/667 (AID 1065); settings: higher = more signal, COS7 lysate expressing mutant human TOR1A
[3] = binders of probe aFGF2 on microarray, primary screen, stem cell growth factor project, biochemical, small-molecule microarray, fluorescence 635/667 (AID 1067); settings: higher = more signal;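 also: measures binding of biotinylated aFGF2 protein to printed compounds on slides; z-score merges feature fluorescence and signal-to-noise across triplicate slides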
[4] = binders of probe aFGF10 on microarray, primary screen, stem cell growth factor project, biochemical, small-molecule microarray, fluorescence 635/667 (AID 1071); settings: higher = more signal;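 also: score merges 667 nm spot intensity and signal to noise from triplicate slides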
[5] = target: Neurogenic locus notch homolog protein 2 (Homo sapiens) (UniProt Q04721); assay: Notch2 binders on small-molecule microarrays, primary screen, biochemical, small-molecule microarray, 635 nm fluorescence, stem cell growth factors (AID 1073); settings: Notch2 binding, higher = more signal
[6] = target: Pro-neuregulin-1, membrane-bound isoform (Homo sapiens) (UniProt Q02297); assay: NRG1 binders on small-molecule microarrays, primary screen, psychiatric disease protein project, biochemical, small-molecule microarray, fluorescence 635/667 (AID 1075); settings: NRG1 binding, 635 nm fluorescence, higher = more signal;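 also: score combines 667 nm spot fluorescence with signal to noise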
[7] = tested on: Neuregulin-1 EGF-like domain; assay: binders of neuregulin-1 EGF-like domain, primary screen, biochemical, small-molecule microarray, 635 nm fluorescence (AID 1081); settings: small-molecule microarray binding, higher = more signal;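 also: binding of the protein to compounds printed on small-molecule microarray slides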
[8] = FRG1 promoter luciferase signal modulators, primary screen, FRG1 inhibition for FSHD, cell-based, C2C12 myotubes, firefly/Renilla luciferase, luminescence (AID 1084); settings: higher = more signal, called active from +8 up or from −8 down
[9] = binders of probe aFST on microarray, primary screen, stem cell growth factor project, biochemical, small-molecule microarray, fluorescence 635/667 (AID 1086); settings: higher = more signal;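 also: score merges 667 nm fluorescence with signal-to-noise of each printed compound spot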
[10] = binders of probe aHhip on microarray, primary screen, stem cell growth factor project, biochemical, small-molecule microarray, fluorescence 635/667 (AID 1087); settings: higher = more signal;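 also: score merges spot fluorescence at 667nm with spot signal to noise ratio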
[11] = tested on: PRMT1 (protein arginine N-methyltransferase 1); assay: PRMT1 binders on small-molecule microarrays, primary screen, biochemical, small-molecule microarray, 635 nm fluorescence (AID 1088); settings: small-molecule microarray binding, higher = more signal;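 also: binding of Prmt1 protein to compounds spotted on small-molecule microarray slides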
[12] = yeast growth modulation, basal conditions, primary screen, YJM789 clinical isolate, OD600, 24 h (AID 1089);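 also: growth of clinical yeast isolate S. cerevisiae YJM 789 seeded 1000 cells per well; test concentration not given here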; settings: S. cerevisiae YJM789 growth, higher = more signal, called active from +8 up or from −8 down
[13] = fission yeast growth modulation, primary screen, strain 972, OD600, 24 h, no modulator (AID 1090);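 also: basal condition with compound alone and no growth modifier present; test concentration not given here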; settings: S. pombe 972 growth, higher = more signal, called active from +8 up or from −8 down
[14] = S. cerevisiae growth modulation with rapamycin, primary screen, strain BY4716, OD600, 96 h (AID 1091); settings: higher = more signal, called active from +8 up or from −8 down; also: test concentration not given here
[15] = target: Torsin-1A-interacting protein 2 (Homo sapiens) (UniProt Q8NFQ8); assay: LULL1 binders on small-molecule microarray, primary screen, cell lysate, human LULL1 lysate, 635/667 nm fluorescence (AID 1092); settings: hLULL1 lysate binding, 635 nm fluorescence, higher = more signal;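 also: probe is lysate of COS7 cells overexpressing human LULL1; score merges per-feature 667 nm fluorescence with signal-to-noise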
[16] = E. coli growth modulation, two-sided OD650, primary screen, E. coli filamentation project, strain DRC41, 24 h (AID 1093); settings: OD650, 24 h, higher = more signal, called active from +8 up or from −8 down;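 also: MC1000 strain lacking acrAB efflux and sulA so SOS filamentation is blocked; test concentration not given here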
[17] = small-molecule microarray binders of probe aLefty2, primary screen, biochemical, biotinylated probe, 635/667 nm fluorescence (AID 1094); settings: higher = more signal;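 also: score merges spot fluorescence near 667 nm with spot signal-to-noise ratio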
[18] = tested on: Noggin (protein binding on small-molecule microarray); assay: Noggin binders on small-molecule microarray, primary screen, biochemical, 635/667 nm fluorescence (AID 1095); settings: 635 nm fluorescence, higher = more signal;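 also: score merges 667 nm feature fluorescence with signal to noise over triplicate slides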
[19] = target: Neurogenic locus notch homolog protein 3 (Homo sapiens) (UniProt Q9UM47); assay: NOTCH3 binders on small-molecule microarray, primary screen, biochemical, 635/667 nm fluorescence (AID 1096); settings: NOTCH3 binding, 635 nm fluorescence, higher = more signal
[20] = small-molecule microarray binders of probe aEGFR, primary screen, biochemical, biotinylated probe, 635/667 nm fluorescence (AID 1097); settings: higher = more signal;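 also: probe is a biotinylated anti-EGFR antibody binding compounds printed on slides; score combines fluorescence near 667 nm and signal to noise of each spot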

Chain of Neurogenic locus notch homolog protein 2 (Homo sapiens) (Q04721 whole entry, looked up, canonical isoform): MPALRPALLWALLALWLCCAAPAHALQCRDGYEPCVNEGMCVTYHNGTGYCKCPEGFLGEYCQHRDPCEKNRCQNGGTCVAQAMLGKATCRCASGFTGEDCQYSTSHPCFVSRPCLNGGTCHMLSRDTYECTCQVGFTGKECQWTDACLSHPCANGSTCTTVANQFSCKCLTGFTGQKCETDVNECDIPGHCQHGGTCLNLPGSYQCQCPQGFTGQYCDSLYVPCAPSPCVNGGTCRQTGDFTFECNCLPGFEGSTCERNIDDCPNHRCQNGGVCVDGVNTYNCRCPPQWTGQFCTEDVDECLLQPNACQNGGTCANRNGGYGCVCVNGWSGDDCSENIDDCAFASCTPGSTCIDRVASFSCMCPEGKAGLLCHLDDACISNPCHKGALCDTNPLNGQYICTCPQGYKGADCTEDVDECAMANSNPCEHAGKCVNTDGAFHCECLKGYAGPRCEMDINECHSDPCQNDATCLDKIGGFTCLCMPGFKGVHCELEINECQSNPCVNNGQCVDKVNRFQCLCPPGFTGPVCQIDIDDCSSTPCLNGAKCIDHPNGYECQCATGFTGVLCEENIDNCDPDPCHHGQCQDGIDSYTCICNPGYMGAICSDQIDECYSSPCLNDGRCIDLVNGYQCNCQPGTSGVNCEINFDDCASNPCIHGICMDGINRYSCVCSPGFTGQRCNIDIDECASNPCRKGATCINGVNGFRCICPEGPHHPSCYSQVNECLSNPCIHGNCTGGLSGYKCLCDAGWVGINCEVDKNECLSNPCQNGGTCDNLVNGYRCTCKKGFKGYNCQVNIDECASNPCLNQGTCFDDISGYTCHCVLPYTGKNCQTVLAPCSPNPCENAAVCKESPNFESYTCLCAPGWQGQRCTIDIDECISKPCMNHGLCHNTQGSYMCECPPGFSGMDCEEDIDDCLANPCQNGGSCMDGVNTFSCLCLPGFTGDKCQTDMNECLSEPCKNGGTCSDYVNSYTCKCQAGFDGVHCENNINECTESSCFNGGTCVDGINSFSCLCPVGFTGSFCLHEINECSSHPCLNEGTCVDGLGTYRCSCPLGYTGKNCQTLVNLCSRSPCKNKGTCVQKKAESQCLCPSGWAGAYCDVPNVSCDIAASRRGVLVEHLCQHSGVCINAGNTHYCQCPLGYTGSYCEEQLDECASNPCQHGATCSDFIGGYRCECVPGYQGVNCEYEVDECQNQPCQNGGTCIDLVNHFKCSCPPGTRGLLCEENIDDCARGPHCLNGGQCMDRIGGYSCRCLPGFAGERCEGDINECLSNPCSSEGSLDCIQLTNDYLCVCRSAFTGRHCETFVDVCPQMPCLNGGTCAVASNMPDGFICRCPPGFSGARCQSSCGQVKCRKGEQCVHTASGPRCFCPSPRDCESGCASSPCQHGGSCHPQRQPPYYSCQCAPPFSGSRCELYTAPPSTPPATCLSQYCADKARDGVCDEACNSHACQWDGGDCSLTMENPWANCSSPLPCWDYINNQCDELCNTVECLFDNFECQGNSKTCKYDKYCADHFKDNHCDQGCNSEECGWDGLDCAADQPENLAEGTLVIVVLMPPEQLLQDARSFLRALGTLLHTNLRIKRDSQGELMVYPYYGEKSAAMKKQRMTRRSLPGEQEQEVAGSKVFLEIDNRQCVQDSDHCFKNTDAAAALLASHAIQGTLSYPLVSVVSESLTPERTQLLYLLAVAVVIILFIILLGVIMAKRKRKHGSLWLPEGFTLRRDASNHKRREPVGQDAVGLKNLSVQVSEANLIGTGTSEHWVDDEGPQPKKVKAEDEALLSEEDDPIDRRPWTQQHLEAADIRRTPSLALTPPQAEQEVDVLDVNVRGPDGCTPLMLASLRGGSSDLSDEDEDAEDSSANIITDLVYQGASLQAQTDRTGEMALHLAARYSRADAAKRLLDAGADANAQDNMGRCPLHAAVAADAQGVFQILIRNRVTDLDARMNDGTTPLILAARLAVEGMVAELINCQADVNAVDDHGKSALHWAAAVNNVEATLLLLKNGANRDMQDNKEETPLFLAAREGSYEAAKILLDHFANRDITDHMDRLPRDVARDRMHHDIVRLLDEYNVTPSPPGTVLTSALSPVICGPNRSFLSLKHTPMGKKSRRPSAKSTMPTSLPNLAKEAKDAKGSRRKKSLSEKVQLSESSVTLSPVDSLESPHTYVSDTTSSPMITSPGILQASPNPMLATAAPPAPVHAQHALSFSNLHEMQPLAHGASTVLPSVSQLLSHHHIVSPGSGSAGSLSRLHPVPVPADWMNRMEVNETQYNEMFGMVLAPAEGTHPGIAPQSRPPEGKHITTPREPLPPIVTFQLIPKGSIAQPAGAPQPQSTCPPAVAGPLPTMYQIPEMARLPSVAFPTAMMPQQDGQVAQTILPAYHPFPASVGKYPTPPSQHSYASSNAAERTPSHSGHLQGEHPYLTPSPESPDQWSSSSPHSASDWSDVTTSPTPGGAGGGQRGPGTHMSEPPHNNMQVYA
Chain of Neurogenic locus notch homolog protein 3 (Homo sapiens) (Q9UM47 whole entry, looked up): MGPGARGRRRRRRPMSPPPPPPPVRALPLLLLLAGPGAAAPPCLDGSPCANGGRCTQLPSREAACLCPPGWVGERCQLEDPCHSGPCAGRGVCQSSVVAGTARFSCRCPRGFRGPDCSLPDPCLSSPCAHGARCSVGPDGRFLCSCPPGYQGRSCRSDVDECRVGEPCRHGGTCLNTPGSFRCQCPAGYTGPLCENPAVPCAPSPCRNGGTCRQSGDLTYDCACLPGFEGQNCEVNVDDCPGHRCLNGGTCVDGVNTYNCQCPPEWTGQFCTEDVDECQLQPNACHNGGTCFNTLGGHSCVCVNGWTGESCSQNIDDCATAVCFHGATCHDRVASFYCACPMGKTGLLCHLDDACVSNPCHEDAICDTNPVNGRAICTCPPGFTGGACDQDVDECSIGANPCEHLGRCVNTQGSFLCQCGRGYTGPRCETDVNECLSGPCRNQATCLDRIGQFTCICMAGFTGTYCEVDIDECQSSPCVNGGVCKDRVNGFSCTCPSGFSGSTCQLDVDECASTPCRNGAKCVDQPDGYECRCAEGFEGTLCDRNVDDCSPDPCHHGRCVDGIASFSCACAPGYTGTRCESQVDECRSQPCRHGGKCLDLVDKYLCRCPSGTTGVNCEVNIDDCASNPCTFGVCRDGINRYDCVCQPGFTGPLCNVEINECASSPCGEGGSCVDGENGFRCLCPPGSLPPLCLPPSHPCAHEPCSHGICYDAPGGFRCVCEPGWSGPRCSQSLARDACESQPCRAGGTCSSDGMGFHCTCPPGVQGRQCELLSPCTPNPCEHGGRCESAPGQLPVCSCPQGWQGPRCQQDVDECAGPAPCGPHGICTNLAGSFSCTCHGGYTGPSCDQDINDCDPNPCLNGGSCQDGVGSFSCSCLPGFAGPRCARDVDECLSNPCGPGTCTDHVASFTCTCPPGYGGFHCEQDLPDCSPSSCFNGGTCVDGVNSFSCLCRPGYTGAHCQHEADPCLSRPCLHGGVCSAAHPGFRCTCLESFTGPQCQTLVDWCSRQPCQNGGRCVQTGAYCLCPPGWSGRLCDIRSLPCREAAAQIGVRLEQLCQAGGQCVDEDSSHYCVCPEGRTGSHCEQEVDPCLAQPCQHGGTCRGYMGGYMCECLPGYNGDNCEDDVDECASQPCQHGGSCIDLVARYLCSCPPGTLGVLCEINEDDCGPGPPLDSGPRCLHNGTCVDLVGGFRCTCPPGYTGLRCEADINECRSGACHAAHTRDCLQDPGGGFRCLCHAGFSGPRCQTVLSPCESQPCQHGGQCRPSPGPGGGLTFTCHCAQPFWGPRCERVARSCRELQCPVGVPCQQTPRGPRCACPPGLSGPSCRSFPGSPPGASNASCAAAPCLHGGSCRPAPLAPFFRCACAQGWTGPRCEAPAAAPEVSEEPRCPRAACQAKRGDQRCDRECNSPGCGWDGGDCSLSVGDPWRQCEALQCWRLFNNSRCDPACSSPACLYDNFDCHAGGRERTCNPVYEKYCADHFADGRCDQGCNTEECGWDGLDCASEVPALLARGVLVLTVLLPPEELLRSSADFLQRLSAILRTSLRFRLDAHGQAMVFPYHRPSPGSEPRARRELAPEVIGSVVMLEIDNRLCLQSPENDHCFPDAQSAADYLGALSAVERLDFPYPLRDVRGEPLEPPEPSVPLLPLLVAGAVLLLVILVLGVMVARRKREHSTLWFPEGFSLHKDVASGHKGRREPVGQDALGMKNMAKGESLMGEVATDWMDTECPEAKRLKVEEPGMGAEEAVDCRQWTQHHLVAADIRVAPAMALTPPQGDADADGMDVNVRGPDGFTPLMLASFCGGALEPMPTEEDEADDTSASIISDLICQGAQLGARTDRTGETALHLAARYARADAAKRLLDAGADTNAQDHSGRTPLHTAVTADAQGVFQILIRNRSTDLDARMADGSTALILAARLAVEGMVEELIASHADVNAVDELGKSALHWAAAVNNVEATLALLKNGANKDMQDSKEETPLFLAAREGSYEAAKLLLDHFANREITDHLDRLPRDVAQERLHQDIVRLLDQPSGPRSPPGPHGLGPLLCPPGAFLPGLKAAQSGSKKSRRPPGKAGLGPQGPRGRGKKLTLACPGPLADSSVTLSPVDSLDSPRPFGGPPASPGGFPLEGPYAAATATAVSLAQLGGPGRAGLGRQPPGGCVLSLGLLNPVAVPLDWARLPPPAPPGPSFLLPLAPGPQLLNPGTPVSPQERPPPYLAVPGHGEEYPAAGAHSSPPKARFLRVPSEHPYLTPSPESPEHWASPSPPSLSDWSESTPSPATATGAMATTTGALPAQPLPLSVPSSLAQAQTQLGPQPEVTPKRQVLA

| SMILES | composite z-score [1] | composite z-score [2] | composite z-score [3] | composite z-score [4] | composite z-score [5] | composite z-score [6] | composite z-score [7] | z-score [8] | composite z-score [9] | composite z-score [10] | composite z-score [11] | z-score [12] | z-score [13] | z-score [14] | composite z-score [15] | z-score [16] | composite z-score [17] | composite z-score [18] | composite z-score [19] | composite z-score [20] |
| --- | --- | --- | --- | --- | --- | --- | --- | --- | --- | --- | --- | --- | --- | --- | --- | --- | --- | --- | --- | --- |
| COc1ccc([Si](C)(C)[C@H]2[C@H](CC(=O)N(CCO)Cc3ccccc3)O[C@@]3(C(=O)N(Cc4cccc(N5C(=O)COc6ccccc65)c4)c4ccccc43)[C@@H]2C)cc1 | 1.54 | 0.347 | -0.106 | 0.585 | 0.703 | 1.11 | 1.27 | -1.84 (inactive) | -0.103 | 0.245 | 1.44 | 2.21 (inactive) | 0.272 (inactive) | 3.48 (inactive) | 2.13 | 2.09 (inactive) | -0.0846 | 0.97 | 0.496 | 0.0927 |
| CC(C)C(=C=CC[C@H](O)c1ccc(OCCO)cc1)C[C@H](O)COCc1ccccc1 | -0.254 | 1.75 | -0.128 | 0.411 | -0.438 | 0.639 | 1.09 | -1.37 (inactive) | -0.0173 | -0.0994 | 1.23 | 1.09 (inactive) | -2.45 (inactive) | -0.668 (inactive) | 1.76 | 0.775 (inactive) | -0.119 | 1.51 | 0.229 | -0.166 |
| O=C1c2ccccc2[C@](Cc2ccccc2I)(C(=O)O)[C@H](c2ccc(CO)cc2)N1Cc1ccccc1Cl | 0.668 | 0.651 | -0.0301 | 0.0635 | 0.268 | 0.955 | 0.819 | 0.17 (inactive) | 0.43 | -0.0994 | 1.21 | -0.818 (inactive) | -1.53 (inactive) | -1.19 (inactive) | 1.82 | 1.13 (inactive) | 0.0678 | -0.168 | 0.239 | -0.104 |
| COC(=O)C1=CC(CCCO)=CC(C2CC2)N(Cc2cc3c(cc2Br)OCO3)C=C1C(=O)OC (stereo not given) | 1.74 | 2.08 | -0.0656 | -0.435 | 0.728 | 2.22 | 1.3 | -0.0234 (inactive) | 0.796 | -0.0645 | 1.54 | -1.04 (inactive) | -2.22 (inactive) | -1.23 (inactive) | 3 | -0.741 (inactive) | 0.392 | -0.705 | 0.647 | 0.0821 |
| CCOC(=O)C[C@H]1[C@H](OC(=O)c2ccc(-c3ccccc3)cc2)[C@@H](NC(=O)c2ccccc2)c2cc(OCCCO)ccc2N1C(=O)c1ccccc1 | -0.3 | 0.707 | 0.0216 | 0.281 | 0.741 | 0.622 | 0.773 | -0.867 (inactive) | 0.515 | 0.201 | 1.35 | -1.08 (inactive) | -1.94 (inactive) | -0.596 (inactive) | 1.69 | 2.17 (inactive) | 0.0921 | -0.0461 | 0.526 | -0.019 |
